# An excerpt weighted towards active compounds, which were near 7.3% of everything screened.
# SMN2 splice enh: qHTS Assay for Enhancers of SMN2 Splice Variant Expression | HEK293 SMN2-luciferase splicing reporter, luminescence, 30-36 h | Potency, µM (highest dose often 46.1 µM), without a hit: at the top dose activity change, positive = activation, hits mostly activators | hit rate 2.8% among 210,000; also: % of control where 0% means no effect; nearly all actives have a fitted effect of over 55% in size
#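 qHTS luciferase splicing reporter: luminescence rises when SMN2 exon 7 is included in transfected HEK293 cells. Compound exposure lasted 30-36 h at 37C, with 4.5 mM final sodium butyrate as control, followed by a ONE-Glo read.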
# Luc counter: Counterscreen for Luciferase (Kinase-Glo TM) Inhibition; Potency, µM (top dose mostly 38.3 µM), for the others: top-dose activity change, negative = inhibition, usual class: inhibitors; Kinase-Glo luciferase, ATP luminescence, 8 min; Luciferin 4-monooxygenase (Photuris pensylvanica), Q27757; hit rate 0.28% among 200,000; also: % is scaled to controls: 0 for no effect and ±100 for the full control effect; nearly all actives have a fitted effect of over 60% in size
#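 Inhibition of Kinase-Glo luciferase light generation was assessed at 10 uM ATP in pH 7.2 imidazole buffer, with luminescence measured after eight minutes at ambient temperature.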
# FLuc counter: qHTS profiling assay for firefly luciferase inhibitor/activator using purifed enzyme and Km concentrations of substrates (counterscreen for miR-21 project); purified FLuc, Km substrates, luminescence inhibition; AID 588342, 2011; Potency, µM (titrated, usually from 57.5 µM), for the others: at the top dose activity change, negative = inhibition, actives largely listed as inhibitors; hit rate 6.9% among 360,000;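 also: plate controls were vehicle for no effect and reference inhibitor for full effect; nearly all actives have a fitted effect of over 55% in size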
# Target sequence (P08659 whole entry, looked up): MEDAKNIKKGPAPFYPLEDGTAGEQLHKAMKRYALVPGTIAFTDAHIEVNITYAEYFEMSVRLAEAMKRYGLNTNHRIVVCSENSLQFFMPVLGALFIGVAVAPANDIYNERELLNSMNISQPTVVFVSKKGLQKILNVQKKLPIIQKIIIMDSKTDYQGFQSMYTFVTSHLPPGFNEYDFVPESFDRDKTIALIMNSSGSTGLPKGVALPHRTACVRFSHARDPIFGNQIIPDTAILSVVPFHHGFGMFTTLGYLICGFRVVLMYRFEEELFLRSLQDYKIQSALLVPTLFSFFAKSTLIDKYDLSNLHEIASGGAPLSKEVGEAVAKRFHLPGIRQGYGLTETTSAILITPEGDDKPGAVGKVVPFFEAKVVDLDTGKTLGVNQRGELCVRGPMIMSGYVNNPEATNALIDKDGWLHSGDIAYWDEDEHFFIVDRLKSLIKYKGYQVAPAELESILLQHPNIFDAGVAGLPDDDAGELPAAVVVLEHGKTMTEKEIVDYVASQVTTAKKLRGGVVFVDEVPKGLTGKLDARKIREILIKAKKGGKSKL
#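 Purified P. pyralis luciferase (10nM final) with 10uM D-luciferin and 10uM ATP (Km levels) in 50mM Tris acetate pH 7.5, 10mM Mg acetate, 0.01% Tween-20, 0.05% BSA; qHTS 6-point titration, ~60 µM downward; luminescence read.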
# ELG1 genotox: qHTS screen for small molecules that induce genotoxicity in human embryonic kidney (HEK293T) cells expressing luciferase-tagged ELG1; HEK293T ELG1-luciferase reporter, luminescence, 16 h; Potency, µM (titrated, usually from 46 µM), for inactives: at the highest dose activity change, positive = activation, hits mostly activators; hit rate 1.3% among 330,000; AID 504466, 2011; also: % of control where 0% means no effect; nearly all actives have a fitted effect of over 60% in size
#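 After overnight (16 hr) compound treatment at 37 °C, ELG1-luciferase HEK293T cells were lysed with ONE-Glo; luminescence quantified 30 min later at room temperature.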
# NPC1 promoter act: qHTS Assay for NPC1 Promoter Activators. Potency, µM (doses to about 9.22 µM), inactives show at the highest dose activation, actives largely listed as activators. hit rate 2.4% among 320,000. AID 485313, 2010. Huh7 NPC1 promoter luciferase reporter, 24 h; also: % of control where 0% means no effect; nearly all actives have a fitted effect of over 60% in size
#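 NPC1 promoter–luciferase Huh7 cells; 24 h compound; luminescence.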
# Rab9 promoter act: qHTS Assay for Rab9 Promoter Activators | Huh7 Rab9 promoter-luciferase reporter, luminescence, 24 h | AID 485297, 2010 | hit rate 2.8% among 320,000 | Potency, µM (titrated, usually from 9.22 µM), inactives show at the top dose activation, negative = inhibition, most hits filed as activators; also: % of control where 0% means no effect; nearly all actives have a fitted effect of over 60% in size
#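 Luminescence read-out: Huh7 cells stably expressing Rab9-luciferase, treated 24 h with compound at 37 °C, then lysed with luciferase reagent for 10 min at ambient before reading.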
# * marks the source's active call; other numbers are inactive results; ? = inconclusive; / = no result given; [ ] = dose if it differs, or a comment. Calls follow the shape of the dose curve; as a rule, active = well fitted curve in the direction sought with a large enough effect; inconclusive = small, poorly fitted or top-dose-only effect, or another doubt; inactive = no such curve, though single readings can be large; an effect the other way counts as inactive or inconclusive. Potency is read from the fitted curve at half-maximal effect.
SMILES,SMN2 splice enh,Luc counter,FLuc counter,ELG1 genotox,NPC1 promoter act,Rab9 promoter act
CC(=O)Nc1ccc(C2=NNC(=NCC3CCCO3)SC2)cc1 (stereo not drawn),/,/,-19%,2%,11%,16%
COc1ccc(OC)c(NC(=O)/C=C/c2ccccc2[N+](=O)[O-])c1,1%,3%,?,0%,-2%,1%
Cc1nc2ccccc2c(=O)n1/N=C/c1ccccc1O,/,/,?,14%,2%,1%
CCn1c(C)nc2cc(C(=O)OC(C(F)(F)C(F)F)C(F)(F)C(F)F)ccc21,-26%,-3%,3.8µM*,16µM*,?,?
Cc1ccc(CSc2ncc(Cl)c(C(=O)Nc3nc4ccc(C)cc4s3)n2)cc1,2%,/,-16%,/,/,/
CC(C)(C)C(=O)c1sc2nc(-c3cccs3)cc(C(F)(F)F)c2c1N,7%,-2%,-14%,-9%,7%,-1%
CCC(C)Sc1nc2c(cnn2-c2ccc(C)cc2)c(=O)[nH]1 (stereo not drawn),-2%,-1%,1%,-8%,0%,-12%
CCN(CC)C(C(=O)Nc1ccc(C(C)C)cc1)c1ccc2c(c1)OCO2 (stereo not drawn),-19%,1%,2%,-3%,-5%,0%
Cc1ccccc1CNC(=O)c1ccc2ccccc2n1,/,/,?,-1%,1%,-4%
O=C(Nc1ccc(Cl)c(S(=O)(=O)N2CCOCC2)c1)c1ccc2c(c1)OCO2,/,/,/,-12%,/,/
Oc1cccc(/C=N/NC(=S)Nc2cccnc2)c1O,-82%,-3%,?,?,0%,-2%
CCCCc1nc2cc(C(=O)N3CCCC(OCCC)C3)ccc2o1 (stereo not drawn),/,/,17µM*,?,?,?
Cn1cc(SCC(=O)Nc2nccs2)c2ccccc21,11µM*,-2%,12µM*,21µM*,?,?
O=S(=O)(Cc1cc(-c2ccccc2)no1)c1ccccc1,?,2%,27µM*,?,?,?
NC(=O)C1=C[C@H](C2CCCCC2)C[C@H](OCc2ccc(CO)cc2)O1,/,/,11µM*,2.9µM*,2.5µM*,3.2µM*
Cc1cccc(-n2c(=O)c3c(n4cnnc24)-c2ccccc2CC32CCCCC2)c1,2%,0%,5%,-4%,-4%,-7%
O=C(NC1CCCCC1)C1CCC(=O)N(C2CC2)C1 (stereo not drawn),/,/,2%,8%,1%,-2%
O=C(/C=C/c1ccco1)Nc1ccc(F)cc1,/,/,13µM*,/,4µM*,4µM*
Cc1onc(-c2ccccc2Cl)c1C(=O)Nc1nc2ccc(S(C)(=O)=O)cc2s1,1%,0%,12µM*,-2%,-1%,0%
O=C(Nc1ccc2sccc2c1)c1cccc(N2C(=O)CCC2=O)c1,19%,0%,8.5µM*,18µM*,?,4µM*
CCCCCOc1ccc(Cl)cc1CN1CCOCC1,-4%,0%,15µM*,21µM*,21%,?
O=C(N/N=C/c1ccccc1OC(=O)c1ccc2c(c1)OCO2)c1ccccc1,/,4%,?,?,0%,-7%
O=C(/C=C/c1ccccc1)Nc1ccc(N2CCCCC2)cc1,?,-3%,?,?,?,4µM*
O=C1/C(=C\c2ccco2)SC(=S)N1c1ccc(O)cc1,-9%,0%,?,-2%,10%,11%
Cc1c(CCNC(=O)Cc2ccc(F)cc2)sc2nc(-c3ccc(F)cc3)nn12,/,/,-8%,/,/,/
O=C(Nc1ccccc1C(F)(F)F)c1cc2ccccc2o1,/,/,3.4µM*,10µM*,2.5µM*,2.2µM*
O=C1CCCc2nc3c(cc21)C(O)Oc1c-3ccc2ccccc12 (stereo not drawn),25%,-1%,-11%,?,3.2µM*,1.1µM*

# From PubChem BioAssay
